Experimental data reported in PubChem BioAssay.
Active and inactive are the calls of the source.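 Rule for the calls, unless noted: active = inhibition at or above 50% at 10 µM; inactive = inhibition below 50%.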

How the values were obtained:
[1] = inhibitors of TNFa-induced NFkB p65 translocation, primary screen, imaging, HUVEC, MLSMR starter and 10KST1 sets (AID 438;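 active = inhibition above 20% together with a positive visual image hit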;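 note: compound added about 3h40 before a 20 min TNFalpha stimulation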;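 for inhibition: signal is the nuclear over cytoplasmic p65 intensity ratio per well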); settings: HUVEC TNFa-induced p65 nuclear translocation; cell count: measured here: nuclei count (cytotoxicity indicator), at 2.08 µM; inhibition: at 2 µM, stronger effect = higher value, 0% TNFa-plus-vehicle, 100% no-TNFa wells
[2] = reduction of polyQ htt aggregates in cells – imaging, exon1htt(103Q)mCFP cells, high-content imaging, primary screen (AID 483;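 active = visual image review flags a hit and inhibition of aggregation exceeds 20%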;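 note: compound exposure lasted 3 days before fixation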;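 for nuclei count: percent of the per-plate median nuclei count of sample wells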); settings: exon1htt(103Q)mCFP cell line, aggregate imaging, at 2 µM; inhibition of aggregation: stronger effect = higher value; nuclei count: measured here: cell count, toxicity
[3] = endothelial E-selectin expression blockers – imaging, HUVEC, immunofluorescence, MLSMR starter and 10KST1 sets, primary screen (AID 487;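 active = visually confirmed hit in the image check and inhibition above 20%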;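 for inhibition: signal is fraction of cell area covered by stained E-selectin grains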;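 for nuclei count: 100% = median nuclei count of all wells on the same plate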); settings: HUVEC TNFalpha-induced E-selectin immunofluorescence imaging, at 2 µM; inhibition: stronger effect = higher value; nuclei count: measured here: cell number, toxicity
[4] = target: Voltage-gated potassium channel subunit beta-2 (Rattus norvegicus) (UniProt P62483); assay: inhibitors of rat Kvbeta2 reductase activity – biochemical, NADPH fluorescence, primary screen (AID 622;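 active = fluorescence slope higher than the sample average by over 3 SD, cut at about -0.22 in these data, passing the limit was not always enough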;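 note: slope of raw intensity against log time taken from 70 to 1610 s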); settings: recombinant KvBeta, 4-cyanobenzaldehyde reduction, at 10 µM, stronger effect = higher value
[5] = target: Voltage-gated potassium channel subunit beta-2 (Rattus norvegicus) (UniProt P62483); assay: enhancers of rat Kvbeta2 NADPH turnover – biochemical, NADPH fluorescence, primary screen (AID 623;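 active = NADPH fluorescence slope more negative than the mean of all samples by about 3 SD, 99.7% confidence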;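 note: fluorescence intensity change per second fitted from 20 to 320 s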); settings: Recombinant KvBeta, NADPH fluorescence decrease slope, 10 min; at 10 µM; stronger effect = lower value
[6] = target: Alpha-2C adrenergic receptor (Homo sapiens) (UniProt P18825); assay: compounds altering alpha2C-coupled GIRK flux – cell-based, HEK293 alpha2C/GIRK1/2, thallium flux, primary screen (AID 624;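 active = fluorescence slope after compound addition differing from the mean of all screened samples at 99.7% confidence, in either direction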;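 note: slope of fluorescence ratio to pre-addition baseline per second over 15 to 24 s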); settings: thallium flux BTC fluorescence, at 10 µM, actives lie on both sides
[7] = blockers of RIG-like receptor reporter activation – cell-based, Sendai virus stimulus, luciferase, 10K MLSCN set, TLR/RLR signaling modifier project, primary screen (AID 602276); settings: HEK293 RL24 IRF3 luciferase reporter, at 10 µM, stronger effect = higher value;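 note: firefly luciferase from ISG56 promoter only with Renilla not read in this screen; 0% = Sendai virus plus DMSO and 100% = medium plus DMSO without virus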
[8] = TLR3 IRF3 reporter activation blockers – cell-based, poly I:C stimulus, luciferase, 10K MLSCN set, primary screen (AID 602277;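 active = inhibition of the reporter signal at or above 50%; inactive = inhibition below 50%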); settings: HEK293-TLR3 RL24 IRF3 luciferase reporter, at 10 µM, stronger effect = higher value

Chain of Voltage-gated potassium channel subunit beta-2 (Rattus norvegicus) (P62483 whole entry, looked up): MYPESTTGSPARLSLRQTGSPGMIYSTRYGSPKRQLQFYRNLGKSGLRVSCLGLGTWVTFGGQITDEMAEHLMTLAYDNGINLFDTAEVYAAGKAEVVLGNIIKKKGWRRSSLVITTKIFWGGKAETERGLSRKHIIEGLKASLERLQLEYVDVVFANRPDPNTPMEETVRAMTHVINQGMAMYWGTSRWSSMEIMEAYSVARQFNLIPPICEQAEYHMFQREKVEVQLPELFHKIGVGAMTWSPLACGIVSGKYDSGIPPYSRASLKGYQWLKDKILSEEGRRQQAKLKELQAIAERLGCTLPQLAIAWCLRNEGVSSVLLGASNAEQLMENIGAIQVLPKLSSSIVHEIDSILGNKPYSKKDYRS
Chain of Alpha-2C adrenergic receptor (Homo sapiens) (P18825 whole entry, looked up): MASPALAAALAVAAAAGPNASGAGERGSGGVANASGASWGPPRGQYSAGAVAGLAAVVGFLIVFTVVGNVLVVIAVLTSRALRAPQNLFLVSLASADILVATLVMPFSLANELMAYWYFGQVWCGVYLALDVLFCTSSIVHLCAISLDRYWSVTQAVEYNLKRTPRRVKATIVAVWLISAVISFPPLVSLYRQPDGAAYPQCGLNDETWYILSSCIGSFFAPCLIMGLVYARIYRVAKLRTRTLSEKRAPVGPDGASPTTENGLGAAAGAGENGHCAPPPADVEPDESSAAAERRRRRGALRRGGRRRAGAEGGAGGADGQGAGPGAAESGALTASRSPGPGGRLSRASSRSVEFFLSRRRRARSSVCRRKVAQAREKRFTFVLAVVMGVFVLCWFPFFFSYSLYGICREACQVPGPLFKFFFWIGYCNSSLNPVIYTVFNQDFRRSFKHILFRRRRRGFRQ

| SMILES | cell count [1] | inhibition [1] | inhibition of aggregation [2] | nuclei count [2] [%] | inhibition [3] | nuclei count [3] [%] | fluorescence slope [4] | NADPH fluorescence slope [5] | slope [6] | inhibition [7] | inhibition [8] |
| --- | --- | --- | --- | --- | --- | --- | --- | --- | --- | --- | --- |
| CC(=O)c1ccc2c3c(cccc13)C(=O)N(c1c(C)nn(C)c1C)C2=O | 655 | -4.4% (inactive) | -24.6% (inactive) | 108 | -14% (inactive) | 97.5 | -0.633 (inactive) | -5.6e-06 (inactive) | 0.00453 (inactive) | 6.92% (inactive) | -10.1% (inactive) |
| CCOC(=O)c1sc2nc(NC(=O)COc3ccccc3)sc2c1C | 715 | -6.9% (inactive) | 9.3% (inactive) | 106 | -12.6% (inactive) | 105 | -0.591 (inactive) | -1.3e-05 (inactive) | 0.00688 (inactive) | -24% (inactive) | -40.4% (inactive) |
| CCOC(=O)Cn1ncc(-c2ccccc2)c1N | 582 | -0.5% (inactive) | -6.8% (inactive) | 67.2 | -51.5% (inactive) | 96.2 | -0.48 (inactive) | 2.4e-05 (inactive) | 0.0046 (inactive) | -14.7% (inactive) | -27.5% (inactive) |
| CCCCCC(=O)N(CN1C(=O)CCC1=O)c1ccccc1 | 806 | 5.4% (inactive) | -9.8% (inactive) | 100 | 21.6% (inactive) | 111 | -0.283 (inactive) | -4e-05 (inactive) | 0.00618 (inactive) | 9.92% (inactive) | 13.3% (inactive) |
| O=c1cc(CSc2nnnn2-c2ccccc2)nc2scc(-c3ccccc3)n12 | 444 | 8.1% (inactive) | -10.9% (inactive) | 114 | -101% (inactive) | 139 | -0.415 (inactive) | -1.1e-05 (inactive) | 0.004 (inactive) | 1.29% (inactive) | 12% (inactive) |
| Cc1noc(/C=C/N(C)C)c1S(=O)(=O)N1CCCC(C(=O)N2CCCCC2)C1 (centres undefined) | 709 | 9.1% (inactive) | -0.1% (inactive) | 80.5 | -79.5% (inactive) | 117 | -0.516 (inactive) | -3.8e-05 (inactive) | 0.00526 (inactive) | 7.18% (inactive) | 28.7% (inactive) |
| O=C(CCn1c(=O)sc2ccccc21)NCc1ccc2c(c1)OCO2 | 294 | -11.1% (inactive) | 15.6% (inactive) | 92.7 | -28.3% (inactive) | 115 | -0.353 (inactive) | -5.2e-05 (inactive) | 0.00437 (inactive) | -17% (inactive) | -12.6% (inactive) |
| CC(C)(C#N)Nn1cnnc1 | 609 | 5.3% (inactive) | 13.2% (inactive) | 109 | -1.2% (inactive) | 110 | -0.237 (inactive) | -1.3e-05 (inactive) | 0.00429 (inactive) | 11.7% (inactive) | 21.2% (inactive) |
| COc1cccc(NC(=O)c2nnn(Cc3ccc(Br)cc3F)c2N)c1 | 674 | -2.8% (inactive) | 28.1% (inactive) | 109 | -61.5% (inactive) | 108 | -0.484 (inactive) | -4e-05 (inactive) | 0.00669 (inactive) | 16.4% (inactive) | 9.8% (inactive) |
